Molecules are shown by their SMILES. The whole screen tested about 400,000 compounds, of which about 1,900 (0.47%) were called active. Inconclusive results (about 14%) are left out. The full list was thinned out, with actives kept by preference. Values without a mark were called inactive. Calls come from the whole dose curve; as a rule, active = well fitted cell-killing curve with a large enough effect; inconclusive = small, poorly fitted or top-dose-only effect, or effect the other way; inactive = no such curve, though single readings can be large or run the other way.
Potency is the fitted concentration of half-maximal effect.

This assay can be described thus: Viability Counterscreen for Primary qHTS for Inhibitors of ATXN expression. Note: nearly all actives have a fitted effect of over 40% in size. As to conditions: S2 cells (HEK-293 line with an ATXN2-luciferase reporter) viability, CellTiter-Fluor protease fluorescence, 24 h; series mostly up to 56.7 µM; activity change, negative = cytotoxicity: at the top concentration. (A counterscreen serves to expose hits that act by an unwanted route or on another target.)
Take `CC(Oc1ccccc1)C(=O)N[C@@H]1C(=O)N2[C@@H]1SC(C)(C)[C@@H]2C(=O)O` (stereo partly specified): the “activity change, negative = cytotoxicity” value is -12.4% [at 25.4 µM].
As to `Cc1cc2ncn(CCCCOc3ccccc3)c2cc1C`, the Potency entry is “inactive”.
With `COC(=O)c1nn(-c2cccc(Cl)c2)ccc1=O`, the “activity change, negative = cytotoxicity” value is 5.56%.
For `CC(=O)Nc1ccc(-c2cn3cccnc3n2)cc1`, the “activity change, negative = cytotoxicity” value was -17.5%.
Regarding `CNN/C(N=Cc1ccc([N+](=O)[O-])s1)=N\S(=O)(=O)c1cc(C)c(Cl)cc1SCc1ccccc1`, the “activity change, negative = cytotoxicity” value is -34.8%.
On to `CCCCC[C@H](C)N1C[C@@H](COCc2ccccc2)Oc2cc(N3CC[C@@H](N(C)C)C3)ccc2S1(=O)=O`, for which the Potency was 25.1 µM (active).
On the same count and under the same terms, for `CCC(C(=O)OCCN(CC)CC)c1ccccc1` (stereo unspecified) the value was “inactive”.
`O=CNc1cc(-c2ccc(C(=O)N3CCOCC3)cc2)cn2c(-c3ccc(F)cc3)cnc12`: the “activity change, negative = cytotoxicity” value was -26.1%.
Same read-out and setting: the same measure for `CCN(CC)CCOC(=O)c1ccc(NC(=O)CNC(=O)c2ccccc2)cc1`: -6.36%; for `CC(C)(C)S(=O)N1Cc2cc(C(=O)NCCCN3CCOCC3)nc(-c3cccc(-c4cc5ccccc5o4)c3)c2[C@H]1CCO` (stereo partly specified): -37.5%.
As for `CC(OC(=O)c1ccc([N+](=O)[O-])cc1)C(=O)NCC1CCCCC1` (stereo unspecified), the “activity change, negative = cytotoxicity” value is -6.52%.
Take `CC(=O)Oc1ccccc1C(=O)Nc1ncc([N+](=O)[O-])s1`: the Potency is 39.8 µM (active).
For the molecule `COC(=O)c1nc(Cl)c(Cl)nc1N`, the Potency is 15.8 µM (active).
In the case of `COc1cc2[nH]c(C)c(CCN3CCN(c4ccccc4)CC3)c2cc1OC`, the “activity change, negative = cytotoxicity” value was -20.5%.
In the case of `COCCN1CCN(C(=O)c2sc3ncnc(NCC4CCCO4)c3c2C)CC1` (stereo unspecified), the “activity change, negative = cytotoxicity” value is -15.3%.
Consider `CCOC(=O)Cc1cccc(-c2cc(CCCCCCc3ccc(O[C@H]4O[C@H](COC(C)=O)[C@@H](OC(C)=O)[C@H](OC(C)=O)[C@@H]4OC(C)=O)c(-c4cccc(CC(=O)OCC)c4)c3)ccc2O[C@H]2O[C@H](COC(C)=O)[C@@H](OC(C)=O)[C@H](OC(C)=O)[C@@H]2OC(C)=O)c1`, for which the “activity change, negative = cytotoxicity” value was -7%.
With `CC[C@]1(O)C[C@@H]2CN(CCc3c([nH]c4ccccc34)[C@@](C(=O)OC)(c3cc4c(cc3OC)N(C)[C@H]3[C@@](O)(C(=O)OC)[C@H](OC(C)=O)[C@]5(CC)C=CCN6CC[C@]43[C@@H]65)C2)C1`, the Potency is 1 µM (active).
Take `Cc1cc2nc(C)n(CCCNC(=O)Nc3ccccc3)c2cc1C`: the “activity change, negative = cytotoxicity” value was -11.2%.
In the case of `CCC1CN(CCNC(=O)c2ccsc2)Cc2cc(OC)ccc2O1` (stereo unspecified), the “activity change, negative = cytotoxicity” value was -8.37%.
Take `NCC[C@H](O)C(=O)N[C@@H]1C[C@H](N)[C@@H](O[C@H]2O[C@H](CN)[C@@H](O)[C@H](O)[C@@H]2O)[C@H](O)[C@@H]1O[C@H]1O[C@H](CO)[C@@H](O)[C@H](N)[C@@H]1O`: the activity change, negative = cytotoxicity is -2.32% [at 0.575 µM].
In the case of `CC1(C(=O)NCC2CCOCC2)Cc2c(-c3cccc(C(N)=O)c3)ccnc2O1` (stereo unspecified), the “activity change, negative = cytotoxicity” value was -23.9%.
For the molecule `O=[N+]([O-])c1ccc(C=Nc2ccc(Cl)cc2Cl)s1`, the Potency is 11.2 µM (active).
Still for that read-out and setting: the same measure for `CC(=O)Nc1ccc(-c2csc(NC(=O)Nc3ccccc3)n2)cc1`: 15 µM (active).
On to `COc1ccc(OCCCn2c(C)nc3cc(C)c(C)cc32)cc1`, for which the Potency was 28.2 µM (active).
On to `O=C(Nc1ccncc1)c1ccccc1[N+](=O)[O-]`, for which the “activity change, negative = cytotoxicity” value is -7.59%.
Regarding `COc1ccccc1NC(=O)c1oc2ccccc2c1NC(=O)COc1ccccc1OC`, the “activity change, negative = cytotoxicity” value is -17.9%.
On the same count and under the same terms, for `CN[C@@H]1[C@@H](O)[C@@H](O[C@@H]2[C@H](O)[C@H](O[C@H]3OC(CN)=CC[C@H]3N)[C@@H](N)C[C@H]2N)OCC1(C)O` (stereo partly specified) the value was -11.6%; for `CO[C@]1(NC(=O)CSC(F)F)C(=O)N2C(C(=O)O)=C(CSc3nnnn3CCO)CO[C@H]21`, 9.74%.
Regarding `Cc1ccccc1-c1ccc2c(c1)O[C@@H](CN(C)Cc1ccc(C(=O)O)cc1)[C@@H](C)CN([C@H](C)CO)S2(=O)=O`, the “activity change, negative = cytotoxicity” value was -7.46%.
In the case of `CCN1CCN(Cc2c(O)ccc3oc(C)c(C(=O)Nc4ccc(C)cc4C)c23)CC1`, the “activity change, negative = cytotoxicity” value is -3.39%.
Same read-out and setting: for `CN(C)CCNC(=O)c1ccc(-c2cn3c(-c4ccc(Oc5ccccc5)cc4)cnc3cn2)cc1` the value was 3.68%.
Same read-out and setting: for `COC(=O)/C=C(/C)N` the value was -9.41%; for `CCCCN1CC(COCc2ccccc2)OCCS1(=O)=O` (stereo unspecified), -18.3%.
On the same count and under the same terms, the same measure for `O=C(CCN1Cc2ccccc2OC(c2ccccc2)C1)N[C@@H]1CS(=O)(=O)C[C@H]1O` (stereo partly specified): -3.77%.
For `Cn1c(=O)[nH]c(=O)c2c1nc(N1CCN(CCO)CC1)n2CCSc1nc2ccccc2s1`, the “activity change, negative = cytotoxicity” value is 12.4%.
Same read-out and setting: the same measure for `CCCOc1ccc(F)cc1-c1cc(C(=O)NCc2ccc(F)cc2)[nH]n1`: -12.6%.
The same measure, in the same setting: the same measure for `O=C(NCC1Cc2cc(F)cc(-c3cnccn3)c2O1)C1COc2ccccc2O1` (stereo unspecified): -9.12%.
Consider `COc1cc(C(=O)OC(C)C(=O)NCC2CCCCC2)cc(NC(=O)c2ccco2)c1OC` (stereo unspecified), for which the Potency is 31.6 µM (active).
With `Cc1oc2ccc(O)c(CN3CCOCC3)c2c1C(=O)Nc1cccc(Cl)c1C`, the “activity change, negative = cytotoxicity” value was -18.9%.
With `COC(=O)c1c(C)c(C)nc(N)c1C#N`, the “activity change, negative = cytotoxicity” value was -3.55%.
On the same count and under the same terms, the same measure for `COc1cc(-c2cccnc2)cc2c1OCCN(C(=O)Cc1csc(C)n1)C2`: -16.2%.
On the same count and under the same terms, for `COc1ccc(C(C#N)=C2C=CC(=NO)c3ccccc32)cc1` the value was -0.613%.
Still for that read-out and setting: for `O=C1NC(CC(=O)N2CCC(n3c(C4CCC4)nc4cccnc43)CC2)c2ccccc21` (stereo unspecified) the value was -16%; for `CC(OC(=O)c1cccc(S(=O)(=O)N2CCOCC2)c1)C(=O)NCC1CCCCC1` (stereo unspecified), -31.2%.
For `Cc1oc2ccc(O)c(CN3CCCCC3)c2c1C(=O)Nc1cccc(C(F)(F)F)c1`, the Potency is 28.2 µM (active).
Regarding `O=C(CSC1=NCCS1)Nc1nc(-c2ccccc2)cs1`, the “activity change, negative = cytotoxicity” value was -18.4%.
Still for that read-out and setting: for `CCc1nc2c(OCCc3cccc(OC)c3)cccn2c1N(C)C(=O)c1ccc(C)cc1` the value was -21.3%; for `CN1CCN(c2nc3c(c(=O)[nH]c(=O)n3C)n2Cc2cccc3ccccc23)CC1`, -28.2%.
Take `CC[n+]1cc(C)ccc1/C=C/c1ccc(N(C)C)cc1`: the Potency was 25.1 µM (active).
For the molecule `CC[C@H](C)CCCCC(=O)N[C@@H](CCN)C(=O)N[C@H](C(=O)N[C@@H](CCN)C(=O)N[C@H]1CCNC(=O)[C@H]([C@@H](C)O)NC(=O)[C@H](CCN)NC(=O)[C@H](CCN)NC(=O)[C@H](CC(C)C)NC(=O)[C@@H](CC(C)C)NC(=O)[C@H](CCN)NC1=O)[C@@H](C)O`, the “activity change, negative = cytotoxicity” value is -1.3%.
As for `Cn1c(=O)[nH]c(=O)c2c1nc(N1CCN(C(c3ccccc3)c3ccccc3)CC1)n2CCO`, the Potency is 3.16 µM (active).
Turning to `Cc1csc(NC(=O)Nc2ccccc2[N+](=O)[O-])n1`, the “activity change, negative = cytotoxicity” value is -25.1%.
Same read-out and setting: the same measure for `CO/N=C(\C(=O)N[C@@H]1C(=O)N2C(C(=O)O)=C(C[N+]3(C)CCCC3)CS[C@H]12)c1csc(N)n1`: -14.3% [at 25.4 µM]; for `COCc1cccc(-c2csc(C(O)c3ccc(F)cc3)n2)c1` (stereo unspecified): -24.3%.
`CCOC(=O)[C@]12CCC=C1N(CCC1=CCCCC1)C(=O)[C@H](CC(=O)NCc1ccc(C)o1)C2`: the “activity change, negative = cytotoxicity” value is -38%.
The same measure, in the same setting: the same measure for `CC1CN(C(=O)c2ccc([N+](=O)[O-])s2)CC(C)O1` (stereo unspecified): -21.9%.

The record behind these values is PubChem BioAssay AID651635 (National Center for Advancing Translational Sciences (NCATS), 2012).
